Peg3 promoter: inhibitors of Peg3 promoter | inhibition, % at 20 µM | HeLa PEG-Prom luciferase reporter, luminescence, overnight | 360,000 compounds, 1.7% hits;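 active = inhibition of at least 50% at 20 µM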
KKLEB cytotox: reduces viability of KKLEB cystic fibrosis airway cells; activity change (cytotoxicity), % at 5 µM; KKLEB CF airway cells viability, ATPlite luminescence, overnight; active compounds read low; cells stimulated with P. aeruginosa culture filtrate; 360,000 compounds, 0.36% hits;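 active = corrected activity change at or below -50% at 5 µM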
MITF TRPM1 inh: MITF TRPM1 promoter inhibition in SK-MEL-5 cells. SK-MEL-5 TRPM1 promoter luciferase, 24 h. AID 488899. inhibition, % at 12.5 µM. 330,000 compounds, 0.83% hits;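 active = mean inhibition across replicates of 60% or more, whatever share of single replicates reaches that level; inconclusive = some that reach 60%, reason not given; inactive = mean inhibition across replicates below 60%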
Shn3 3UTR inh: reduces Shn3 3'UTR luciferase signal in osteoblasts; Clone20 osteoblast Shn3 3'UTR firefly luciferase, 24 h; inhibition, % at 12.5 µM; 360,000 compounds, 0.52% hits;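 active = mean inhibition of at least 75% with every replicate also reaching 75%; inconclusive = mean inhibition at least 75% but some replicate below; inactive = mean inhibition below 75%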;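 note: 0% = median of neutral control wells and 100% = pilot-screen positive control compound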
CF NFkB inh: blocks PAF-induced NF-kB reporter in cystic fibrosis cells; AID 588850; KKLEB NF-kB-GFP reporter, GFP fluorescence overnight; 360,000 compounds, 0.86% hits; inhibition, % at 5 µM;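 active = at least 50% inhibition at 5 µM, scaled per plate between neutral and stimulator controls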;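 note: PAF is a Pseudomonas aeruginosa culture filtrate used as stimulus; plate controls were PAF-stimulated DMSO wells for no effect and unstimulated DMSO wells for full effect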
EBV LMP1 NFkB: inhibitors of Epstein-Barr LMP1-induced NF-kappaB reporter | LMP1-induced NF-kappaB luciferase reporter cells, luminescence | inhibition, % at 12.5 µM | 350,000 compounds, 0.69% hits; in the data active = inhibition above about 41%; inconclusive = no clear call, values can overlap the other calls;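 note: 0% = neutral control wells and 100% = reference inhibitor control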
An asterisk follows results filed as active; ? = inconclusive; / = not tested or not shown. An excerpt weighted towards active compounds, which were near 2.9% of everything screened.

SMILES | Peg3 promoter | KKLEB cytotox | MITF TRPM1 inh | Shn3 3UTR inh | CF NFkB inh | EBV LMP1 NFkB
COc1ccc(C2c3c(ncn(Cc4ccco4)c3=N)Oc3ccc4ccccc4c32)cc1 (stereo not drawn) | 21.1 | -18.3 | -12.0 | 1.4 | 26.1 | -7.3
O=C(Nc1nc(-c2ccccn2)cs1)c1ccc(Br)s1 | -67.7 | -1.3 | 21.6 | 93.2* | 9.1 | 86.7*
O=C(/C=C/c1cccnc1)c1ccc(NC(=O)c2cccc(Br)c2)cc1 | 24.3 | -4.3 | -4.1 | -0.5 | -7.3 | -2.5
CCC(=O)c1ccc(OC(=O)C2CCN(C3=NS(=O)(=O)c4ccccc43)CC2)cc1 | -6.7 | 7.4 | 3.3 | -6.6 | 20.9 | 11.4
Fc1ccc(-c2nnc(-c3ccc(Cl)cc3Cl)o2)cc1 | -108.6 | -55.0* | / | 8.5 | -52.5 | 3.5
COc1ccc2c(c1)Cc1c-2cc(Br)c(N)c1Br | 7.3 | -2.6 | / | 18.3 | -14.4 | -37.9
O=C(c1ccccc1)c1nn(-c2ccc(Cl)cc2)c(=O)cc1C(F)(F)F | 78.7* | -15.2 | 24.1 | 73.9 | -4.1 | 64.2*
C[C@@H]1CN([C@H](C)CO)C(=O)CCCn2nncc2CO[C@@H]1CN(C)S(=O)(=O)c1ccc(C#N)cc1 | -11.9 | -0.8 | / | -4.2 | 0.4 | 4.2
Cc1ccc2ncnc(Nc3ccccc3)c2c1 | -5.8 | -15.4 | 22.5 | -15.8 | 27.6 | 0.6
N#Cc1ccc(/C=C/C(=O)c2cccnc2)cc1 | 70.3* | 1.0 | 20.1 | 61.8 | -2.0 | 5.8
CCOc1ccc(NC(=O)CSc2ncc(-c3ccc(F)cc3)n2Cc2ccco2)cc1 | 10.9 | -1.8 | 7.9 | 18.7 | -3.7 | 0.1
Nc1nc(F)nc2c1ncn2[C@@H]1O[C@H](CO)[C@@H](O)[C@H]1O | 94.6* | -28.5 | 92.8* | 95.7* | 81.4* | 91.1*
NC(N)=N/N=C/c1cc([N+](=O)[O-])ccc1O | 0.4 | -14.3 | 4.4 | -14.3 | 5.8 | 0.9
Cc1cccc(Nc2nc(N)nc(CCl)n2)c1C | 57.7* | -84.9* | / | -11.4 | 100.1* | /
O=C(Cc1cccs1)NC(c1ccccc1)c1ccccc1 | -20.2 | -8.6 | -9.4 | -7.0 | 5.0 | -11.9
CCOc1cccc(/C=C/c2ccc3cccc(O)c3n2)c1O | 96.6* | 13.5 | -18.6 | -13.6 | -35.0 | -2.3
O=C(NCCCCc1ccccc1)c1ccccc1 | -28.7 | -1.8 | 5.2 | -1.3 | -10.2 | 4.7
O=C(O)c1ccc(-c2ccc(-c3ccccc3)cc2)s1 | 85.0* | -2.8 | 81.3* | 5.3 | 2.5 | 1.7
CCc1nc2c(OCc3ccc(F)c(F)c3)cccn2c1N(C)C(=O)c1ccc(C)cc1 | 0.4 | -13.8 | / | 4.9 | 5.2 | /
COc1cc(OC)nc(Nc2nc(C(N)Cc3ccc(F)cc3)cs2)n1 (stereo not drawn) | 95.7* | -20.0 | / | 10.9 | 25.4 | /
COc1ccc(CN(C(C)=O)c2cc(C)c([N+](=O)[O-])cc2OC)cc1OC | -0.1 | 0.6 | / | 6.3 | -9.5 | 3.6
O=C(N/N=C/c1cccnc1)c1ccccc1 | -48.6 | 4.7 | -16.8 | 0.1 | 6.9 | -4.1
CC(=O)Nc1cc([N+](=O)[O-])ccc1N1CCOCC1 | 4.5 | 5.1 | -0.8 | -16.3 | 23.3 | -3.4
COC(=O)c1c(NC(=O)COC(=O)c2ccc(Cl)cc2[N+](=O)[O-])sc2c1CCCCC2 | 70.9* | 5.7 | 0.4 | -4.0 | 2.8 | -2.4
COCCn1c(SCC(=O)Nc2c(C)n(C)n(-c3ccccc3)c2=O)nnc1-c1ccncc1 | 7.3 | -2.2 | 9.0 | 8.9 | 29.4 | -3.5
SMILES | Peg3 promoter | KKLEB cytotox | MITF TRPM1 inh | Shn3 3UTR inh | CF NFkB inh | EBV LMP1 NFkB
Cn1c(=O)c(C(=O)NNC(=O)c2ccc(Br)cc2)c(O)c2ccccc21 | 53.5* | -2.7 | 20.1 | 1.2 | 1.9 | -3.7
COC(=O)c1cccc(COC(=O)c2ccccc2NC(=O)c2ccco2)c1 | -18.8 | -3.1 | -5.3 | 1.2 | -16.4 | 50.6*
CN(C)CCOc1ncnc2c1oc1ccccc12 | 7.9 | -4.4 | 6.0 | -18.4 | -17.8 | -11.6
CCOC(=O)c1c(CSc2ccccc2)n(C)c2cc(Br)c(OC)c(O)c12 | 3.2 | -17.9 | -9.7 | -3.4 | 19.7 | -1.5
Cc1nc2ccccc2n1/N=C/c1ccc([N+](=O)[O-])s1 | 42.6 | -20.3 | 81.6* | 91.6* | 21.3 | -4.5
O=[N+]([O-])c1ccc(O)c(/C=N\N=C2c3ccccc3-c3ccccc32)c1 | 22.0 | -50.9* | 21.6 | 5.1 | 48.1 | 14.9
CC(C(=O)N1CCCCCC1)N(c1ccc(Cl)cc1)S(C)(=O)=O (stereo not drawn) | 7.8 | 7.1 | 3.8 | 18.2 | -9.2 | -13.1
Cc1ccc(N=Cc2cc(Cc3ccccc3Cl)cc([N+](=O)[O-])c2O)c(O)c1 | -40.5 | 6.1 | -2.4 | -2.8 | 73.3* | 2.5
O=C(COC(=O)c1cc([N+](=O)[O-])ccc1N1CCOCC1)Nc1ccc(Cl)cn1 | 53.2* | -15.3 | -13.6 | -18.0 | 22.5 | -26.7
Cc1ccc(S(=O)(=O)N2CCC(c3nc4c(nnn4Cc4ccccc4)c(=O)[nH]3)CC2)cc1 | 24.5 | -0.8 | -10.0 | -17.7 | 8.6 | 7.9
COc1ccccc1C(=O)NC(=S)NNC(=O)c1sc2ccccc2c1Cl | 0.3 | -43.8 | 20.5 | 8.3 | 36.5 | 18.3
O=C(Nc1ccc(NC(=O)c2ccc([N+](=O)[O-])o2)cc1Cl)c1ccco1 | 46.5 | 1.8 | 27.6 | 15.3 | 44.5 | -15.3
Cc1ccc(-c2nnc(SCC(=O)N/N=C/c3ccc(C)s3)n2-c2ccccc2)cc1 | 65.3* | 1.1 | -3.7 | 5.8 | 13.6 | -4.6
CC(=O)[C@@]1(O)Cc2c(O)c3c(c(O)c2[C@H](O[C@H]2C[C@H](N)[C@H](O)[C@H](C)O2)C1)C(=O)c1ccccc1C3=O | 98.7* | -52.7* | / | 93.4* | -27.6 | /
CC(CCc1ccccc1)NC(=O)COC(=O)c1ccc([N+](=O)[O-])cc1 (stereo not drawn) | -6.8 | 0.0 | -0.8 | 5.3 | -21.1 | -3.8
COc1cc(NCCCCCCN)c2ncccc2c1OC | -5.5 | -17.9 | 7.6 | 6.8 | 24.4 | 56.4*
COC(=O)C1=C(C)N(Cc2ccccc2)C(=NCc2cccc(Cl)c2)N[C@H]1c1cccc(F)c1 | 103.6* | -53.1* | 94.8* | -0.3 | 60.0* | 8.8
Cc1ccc(C(=O)Nc2ncc3c(Cl)cccc3n2)cc1 | -30.8 | -28.8 | 6.9 | -1.1 | -5.1 | 51.2*
CCN(Cc1ccc(OC)c(F)c1)C(=O)CCl | 40.0 | -0.4 | 74.6* | 15.5 | 13.3 | -14.4
O=C(O)c1cccc(N/N=C/c2cccnc2)c1 | 57.7* | 18.9 | 36.2 | -0.9 | -8.5 | 17.7
CC(C)=CCC/C(C)=C/CNC(=O)C[C@H]1C[C@H](C(=O)N2CCOCC2)[C@@]2(C)c3[nH]c4ccc(Cl)cc4c3CCN2C1=O | 55.6* | -13.9 | 8.7 | 39.8 | 28.8 | 1.4
O=C(/C=C/Nc1ccc(Br)cc1F)c1ccccc1 | 22.0 | -77.9* | 28.2 | 26.3 | 2.2 | 65.3*
O=c1cc(-c2ccccc2Cl)oc2c(NS(=O)(=O)c3cccs3)ccc(O)c12 | 2.4 | -14.8 | 0.9 | 0.8 | 52.1* | -8.6

High-throughput results from PubChem.
